Source: PubChem (National Center for Advancing Translational Sciences (NCATS))
Rows were chosen to be rich in hits. Some 7.6% of all compounds tested hit in one or more screens of this group.
MCF10A rereplic: A quantitative high throughput screen for small molecules that induce DNA re-replication in MCF 10a normal breast cells. MCF 10A DNA re-replication, Hoechst nuclear intensity, 48 h. Potency, µM (highest dose often 46.1 µM), for the others: top-dose activity, positive = re-replication, usual class: activators. 350,000 tested, 2.9% active. AID 624296, 2012; note: potency is the fitted concentration of half-maximal effect; % of control where 0% means no effect; nearly all actives have a fitted effect of over 50% in size
KCNH2 3.1 inh: qHTS for Inhibitors of KCHN2 3.1: Mutant qHTS | Potassium voltage-gated channel subfamily H member 2, brain isoform KCNH2 3.1 (human) | U2OS KCNH2 3.1, thallium flux FluxOr; stronger effect = lower value | activity change, % (tested at about 1.8 µM) | 340,000 tested, 0.95% active;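 active = maximum activity change below -70%; inconclusive = maximum activity change from -70% to -50%; inactive = maximum activity change above -50%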;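 note: thallium influx rate constant from kinetic fluorescence after stimulation buffer; % is set by controls: 0 for no effect and ±100 for the full control effect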
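Steps: virus added to U2OS suspension (4 h, RT, dark); medium with 10% FBS added, cells plated, 37 C overnight; FluxOr/Red40 loading buffer 45 min RT; stimulation buffer, 2 min kinetic read; rate constant normalized.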
SW480 rereplic: A quantitative high throughput screen for small molecules that induce DNA re-replication in SW480 colon adenocarcinoma cells. AID 624297, 2012. Potency, µM (series often up to 46.1 µM), for the others: top-dose re-replication activation, usual class: activators. SW480 DNA re-replication, Hoechst DNA content imaging, 48 h. 340,000 tested, 1.8% active; note: potency is the fitted concentration of half-maximal effect; % of control where 0% means no effect; nearly all actives have a fitted effect of over 55% in size
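Image-based read-out: total Hoechst fluorescence of nuclei (405 nm excitation, 500-530 nm emission), with hits raising the fraction of high-intensity nuclei. SW480 colon cells incubated 48 hr with compounds at 37 C.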
KCNH2 WT inh: qHTS for Inhibitors of KCHN2 3.1: Wildtype qHTS; U2OS, BacMam KCNH2, thallium flux FluxOr; stronger effect = lower value; 340,000 tested, 0.37% active; activity change, % at 1.84 µM;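 active = maximum activity change below -70%; inconclusive = maximum activity change between -70% and -50%; inactive = maximum activity change above -50%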; note: % is set by controls: 0 for no effect and ±100 for the full control effect
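U2OS cells were transduced with wild-type KCNH2 virus (2.03 x 10^8 / mL) for 4 h at room temperature, then cultured overnight at 37 C. Thallium flux was read with FluxOr dye. Rate constants were normalized to DMSO controls.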
KB-V1 MDR tox: qHTS assay for MDR1-selective chemotherapeutics: Primary screen using the drug-selected MDR subline cells KB-V1 | KB-V1 MDR cells viability, CellTiter-Glo, 72 h | Potency, µM (top dose mostly 46.1 µM), usual class: cytotoxic | 400,000 tested, 3.4% active; note: potency is the fitted concentration of half-maximal effect; % is set by controls: 0 for no effect and ±100 for the full control effect; nearly all actives have a fitted effect of over 60% in size
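KB-V1, DMEM (no phenol red) + 10% FBS; cpd pin-transferred, titration series; 72 h, 37 degrees C; CellTiter-Glo, luminescence. Data normalized, curve-fit.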
KB-3-1 tox: qHTS assay for MDR1-selective chemotherapeutics: Primary screen using the parental adenocarcinoma cell KB-3-1; KB-3-1 viability, CellTiter-Glo ATP luminescence, 72 h; Potency, µM (top dose mostly 46.1 µM), hits mostly cytotoxic; 400,000 tested, 1.4% active; AID 1347075, 2019; note: potency is the fitted concentration of half-maximal effect; % is set by controls: 0 for no effect and ±100 for the full control effect; nearly all actives have a fitted effect of over 60% in size
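Luminescent ATP read-out (CellTiter-Glo) measures survival of drug-naive KB-3-1 cells after 72 h compound exposure at 37 °C. Titration series was screened from lowest to highest concentration, with DMSO vehicle plates as background controls.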
Numbers without * were called inactive; i = inactive; ? = inconclusive; . = not tested or not shown; ! = not active in a repeat. Unless noted, calls come from the whole dose curve; as a rule, active = well fitted curve in the direction sought with a large enough effect; inconclusive = small, poorly fitted or top-dose-only effect, or another doubt; inactive = no such curve, though single readings can be large; an effect the other way counts as inactive or inconclusive.

SMILES | MCF10A rereplic | KCNH2 3.1 inh | SW480 rereplic | KCNH2 WT inh | KB-V1 MDR tox | KB-3-1 tox
CCOC(=O)NC(=O)/C(C#N)=C\Nc1sccc1C(=O)OC | -11% | 33 | -100% | -4 | i | i
COc1ccc(NS(=O)(=O)c2cccc(NC(=O)CCC(=O)c3ccc(Cl)cc3)c2)cc1 | ? | 7 | 9% | -5 | 18µM* | i
O=c1[nH]c(Sc2ccc([N+](=O)[O-])cc2[N+](=O)[O-])nc2ccccc12 | 6.5µM* | -16 | ? | -2 | ? | i
COc1ccc(Cl)cc1NC(=O)c1cc(-c2ccccc2O)n[nH]1 | 11% | -4 | -108% | -8 | ? | i
COc1cccc(CN2CC(C(=O)N3CCN(C(C)C)CC3)CCC2=O)c1 (stereo not given) | -1% | 6 | 0% | -7 | i | i
NC(=O)c1ncn([C@@H]2O[C@H](CNCc3cc(Cl)ccc3OCc3ccc(Cl)cc3)[C@@H](O)[C@H]2O)n1 | -9% | -10 | 13% | -1 | i | i
O=C(/C=C/c1c(F)cccc1Cl)c1ccc(O)cc1 | 3.3µM* | -11 | ? | -22 | i | ?
O=Cc1ccc2ccc3cccnc3c2n1 | ? | 3 | 21µM* | -6 | i | i
COC(=O)Cc1c(C)c2cc3c(c(C)c2oc1=O)OCN(CCc1ccc(F)cc1)C3 | . | . | . | . | i | i
Cn1c(Cc2ccccc2)nnc1SCc1cc(=O)n2ccsc2n1 | -5% | 5 | -14% | 21 | i | i
C[C@]12CCC(=O)C=C1CC[C@@H]1[C@@H]2[C@@H](O)C[C@@]2(C)[C@H]1CC[C@]2(O)C(=O)COP(=O)(O)O | -4% | . | -1% | . | . | .
O=c1[nH]c(-c2ccc(-c3cccc(Cl)c3)o2)nc2ccccc12 | 10µM* | . | 11% | . | i | i
COc1ccc(S(=O)(=O)NCc2ccc(C(=O)N3CCc4ccccc4C3)cc2)cc1 | 2% | 8 | -4% | -4 | 5.8µM* | ?
Cc1ccccc1N1CC(C(=O)N2CCCCCC2)CC1=O (stereo not given) | -3% | 1 | -2% | -3 | i | i
Cc1ccc(N2C(=O)N(Cc3cc(=O)n4ccccc4n3)c3ccccc3S2(=O)=O)cc1Cl | . | . | . | . | ? | i
O=C(c1cc(F)ccc1F)N1CCC(N2CCC(C(=O)N3CCCC3)CC2)CC1 | ? | 3 | ? | 6 | i | i
CSc1ccc(CNc2nc3ccccc3n3cnnc23)cc1 | 13% | -3 | ? | -1 | i | i
CCOC(=O)CSc1nc2ccsc2c(=O)n1C1CCN(C(=O)OCC)CC1 | -5% | 6 | -10% | -21 | 16µM* | i
COc1cc(-c2noc(C)c2-c2ccc3[nH]ccc3c2)cc(OC)c1OC | ? | -4 | 2.6µM* | -9 | 1.8µM*! | 1.8µM*
Cc1ccc(C(C)C)cc1OCCCCN1CCCC1 | ? | -4 | 12% | 7 | 21µM* | i
Cc1cccc2c(C(=O)N3CCN(c4ccccc4)CC3)cc(-c3ccncc3)nc12 | 7.3µM* | -2 | 6.5µM* | 9 | 3.7µM* | 4.1µM*
CCS(=O)(=O)c1ccc2oc(SCC(=O)NC34CC5CC(CC(C5)C3)C4)nc2c1 | 3% | -12 | -4% | 4 | 15µM* | i
C[C@H]1CN([C@@H](C)CO)C(=O)CCCn2nncc2CO[C@@H]1CN(C)C(=O)Nc1cccc2ccccc12 | . | -11 | . | -26 | i | i
CCN(CC)S(=O)(=O)c1ccc(C)c(NC(=O)CSc2nc3ccc(C)cc3[nH]2)c1 | 5% | -14 | . | 1 | 15µM* | i
CNc1c(-n2cc(C(=O)OC)c(C(=O)OC)c2C(=O)OC)c(=O)n(C)c(=O)n1C | 1% | 5 | -1% | -16 | i | i
SMILES | MCF10A rereplic | KCNH2 3.1 inh | SW480 rereplic | KCNH2 WT inh | KB-V1 MDR tox | KB-3-1 tox
COc1ccc(N2CCN(C(=O)c3oc4c(c3C)C(=O)CCC4)CC2)cc1 | ? | -14 | -13% | 1 | i | i
O=C(N/N=C\c1ccccn1)C1c2ccccc2Oc2ccccc21 | -34% | -3 | 18µM* | 0 | i | i
CCOc1ccc(NC(=O)c2c(OC)cccc2OC)cc1 | 0.65µM* | 3 | -5% | 5 | i | i
CN(CC(=O)Nc1ccc(Cl)c(C(F)(F)F)c1)C(=O)c1cccc2cccnc12 | -7% | 15 | -5% | 4 | 18µM* | i
COc1ccc(N2CCOCC2)c(NC(=O)COc2cccc(C)c2)c1 | -1% | -10 | -4% | -3 | 13µM* | i
CCC(C)(C)NC(=O)CCn1c(-c2ccccc2)cc(C(C)=O)c1C | 1% | 8 | 9% | -1 | ? | i
Cc1ccccc1C(=O)N/N=C/c1ccccn1 | 9% | -7 | ? | -4 | 21µM* | ?
NS(=O)(=O)c1ccc(CCNC(=O)C2CCCN2S(=O)(=O)c2cccc3nsnc23)cc1 (stereo not given) | -2% | 9 | 8% | 11 | ? | i
O=C(Cn1cnc2c(cnn2-c2ccc(F)cc2)c1=O)NCc1ccco1 | 15µM* | 10 | ? | 2 | 8.2µM* | 9.2µM*
Fc1cccc2sc(Nc3nc4cc5c(cc4s3)OCO5)nc12 | 10µM* | -3 | -10% | 4 | i | i
N#CCC(=O)Nc1ccc(C(=O)NNC(=S)NC2CCCCC2)cc1 | 1% | -6 | 11% | -12 | i | i
CSc1cccc(N2CC(C(=O)Nc3cccc(S(=O)(=O)N4CCCC4)c3)CC2=O)c1 (stereo not given) | 10% | 21 | 9% | 9 | i | i
CS(=O)(=O)c1ccc2nc(NC(=O)c3ccc(NS(=O)(=O)c4ccc(F)c(F)c4)cc3)sc2c1 | ? | -2 | -3% | -8 | i | i
CC(=O)NNC(=O)c1[nH]c2ccc(Cl)cc2c1-c1ccccc1 | 8% | -12 | 9% | -13 | ? | i
Cc1ccc(Cn2c(-c3nonc3N)nc3ccccc32)cc1 | 16% | -8 | 2% | -8 | i | i
CC(C)C(=O)NC(c1ccco1)c1c(O)ccc2ccccc12 (stereo not given) | 21µM* | -14 | 27% | -1 | i | i
Cc1sc(NC(=O)c2ccco2)c(CN2CCN(c3ccccn3)CC2)c1C | ? | -6 | 11% | -4 | ? | 21µM*
CCNC(=O)C1(C)CCN(Cc2cccc(C(F)(F)F)c2)C1 (stereo not given) | . | . | . | . | i | i
CCCCCCCCn1c(=O)c(C(=O)OC)c(N)c2ccccc21 | 21µM* | 11 | -12% | -2 | ? | ?
CC1CCN(CCCNC(=O)c2cc3c(s2)-c2ccccc2OC3)CC1 | 5.8µM* | -45 | 84% | 14 | i | 23µM*
